Over roughly 33,000 sequences, “e-score” has its median near -0.037; the highest 2% begin near 0.34. The sample as a whole holds a higher share of the highest values than the screen did.

This assay addresses T1, GST-Rok (full length) (Bacillus subtilis subsp. subtilis str. …, UniProt O34857 1-191).
T1 sequence: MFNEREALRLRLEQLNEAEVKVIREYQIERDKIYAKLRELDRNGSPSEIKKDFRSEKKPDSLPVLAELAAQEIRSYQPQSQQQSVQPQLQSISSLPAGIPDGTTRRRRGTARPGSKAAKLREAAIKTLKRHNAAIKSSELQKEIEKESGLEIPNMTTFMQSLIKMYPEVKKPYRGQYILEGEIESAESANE
As to the kind of experiment: protein binding microarray; Rok is a gene silencer of Bacillus subtilis; high values mean tight binding. The settings on record: protein: recombinant; tags: GST (pTH5325, pDEST15-Magic modified); dsDNA, one strand shown. The method, boiled down:
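Each has a 25-mer constant primer and a 35-mer variable part from a de Bruijn sequence of order 10, covering every non-palindromic 8-mer at least 32 times (palindromic 16). Preference for each 8-mer is given as a rank-based, unitless enrichment score (E-score). Its range runs from 0.5 (most favored) to −0.5 (most disfavored).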
For ACGTATAC, the binding signal was 0.232 E-score. The same measure for CACATACA: 0.167 E-score; for AGAGTTAC: 0.152 E-score. As for GTAGTAGA, the figure is 0.33 E-score; as for ACCGGACC, -0.0925 E-score. The same measure for ATTACTGC: 0.138 E-score.

With CATCTTAG, the binding signal worked out at 0.118 E-score. With TAAATATA, the binding signal came to 0.394 E-score.

For the sequence AACCAGCT, the binding signal worked out at -0.112 E-score. As for ACTATCAA, the figure is 0.337 E-score; as for ATAGTAAC, 0.366 E-score; as for AGCATTAT, 0.255 E-score. As for GCTAGTAC, the figure is 0.181 E-score; as for CTCCGAAA, -0.0499 E-score; as for AGATATCA, 0.127 E-score. The same measure for CGTAGTAC: 0.202 E-score; for ATCTACAG: 0.26 E-score; for AAATTACG: 0.194 E-score. Regarding AATACACA, the binding signal came to 0.234 E-score. As for ATAGATAG, the figure is 0.34 E-score. The same measure for AAATATTG: 0.295 E-score; for CGCGCATA: 0.139 E-score. The same measure for CCTATCCA: -0.0329 E-score. Consider ACCCTCGC, for which the binding signal amounted to -0.0467 E-score. For ATATAAAT, the binding signal came to 0.422 E-score. As for AATATAGC, the figure is 0.32 E-score; as for TACTTATA, 0.321 E-score.

For AGTAGAGA, the binding signal is 0.265 E-score. As for ATAACTAG, the figure is 0.243 E-score.

As for AGGAATGC, the binding signal amounted to -0.0829 E-score.

Turning to CAAGTTGC, the binding signal amounted to -0.00109 E-score.

Take ACCACAAG: the binding signal was -0.065 E-score. As for GGTAATTA, the figure is 0.375 E-score; as for GGTAGTAC, 0.339 E-score. As for ATGGCTTG, the figure is -0.172 E-score. Turning to CCATCCGC, the binding signal worked out at -0.114 E-score. The same measure for CCAAACGA: 0.042 E-score; for CGCGGTAA: 0.147 E-score; for TATAACCA: 0.27 E-score. As for AAACTAGG, the figure is 0.252 E-score; as for CCGAACTC, 0.0171 E-score; as for ACCATCTA, 0.351 E-score. With AACTTCAT, the binding signal worked out at 0.0811 E-score. As for ATATATCG, the figure is 0.381 E-score; as for AACGGCGC, -0.0478 E-score. As for AACAGGCG, the figure is -0.0571 E-score. As for CTGGAACA, the figure is -0.0188 E-score; as for GACCAAGA, 0.0064 E-score.

TAGCGTAA: the binding signal turned out to be 0.144 E-score. The same measure for AAGAATAA: 0.183 E-score. The same measure for GCTAGACA: 0.0674 E-score. CAGTAGTC: the binding signal stood at -0.166 E-score. As for ATTGTATA, the figure is 0.32 E-score; as for AATAATAG, 0.388 E-score; as for GTCTGGCA, -0.182 E-score. Take ACTTCACT: the binding signal was determined as 0.0809 E-score. As to TACATATA, the binding signal is 0.347 E-score.

For the sequence ATCTACTG, the binding signal was determined as 0.382 E-score. The same measure for AGTTTTAC: 0.301 E-score; for ACAATTCT: 0.149 E-score; for ACCTTATC: 0.155 E-score. The same measure for AATTTACT: 0.384 E-score.

In the case of AGTAGATG, the binding signal is 0.283 E-score. The same measure for GCGAGAAA: -0.035 E-score; for ACCGCACT: 0.0535 E-score. As to GAATAGGC, the binding signal came out at -0.173 E-score. As for CCTGTTGA, the figure is -0.00587 E-score.

On to GGATAGTA, for which the binding signal was 0.208 E-score. The same measure for AGTAATTA: 0.381 E-score; for CTACTATA: 0.399 E-score; for AGCTACAT: 0.364 E-score. The same measure for CAGTAGGC: -0.157 E-score; for AGCACTAA: -0.126 E-score; for TAGCGGAA: 0.245 E-score. As for CTAAAGAG, the figure is 0.00604 E-score. AAATATCT: the binding signal is 0.355 E-score. As for TATGTAGA, the figure is 0.292 E-score; as for CAACTATA, 0.307 E-score. Turning to CTCGCGAG, the binding signal came to -0.0252 E-score. The same measure for GGATACTA: 0.211 E-score; for AATCAATA: 0.296 E-score.

Consider TGCGGGAA, for which the binding signal worked out at -0.19 E-score. As for AGACTGAA, the figure is 0.0238 E-score; as for ACCTTCTC, -0.145 E-score. For AATAGATT, the binding signal is 0.388 E-score. Consider ATTAGTTG, for which the binding signal is 0.334 E-score. With GCTAACGA, the binding signal was 0.123 E-score.

For the sequence CCTCAGTA, the binding signal turned out to be 0.0795 E-score. The same measure for AAATATCC: 0.127 E-score; for GTAATCTA: 0.245 E-score. For the sequence AAGTAGAC, the binding signal was 0.00429 E-score. As to ACAATCTA, the binding signal was 0.283 E-score. As for AGATAATG, the figure is 0.225 E-score; as for GTAAGAAA, 0.327 E-score; as for ACTAACTA, 0.348 E-score.
